Only some compounds are listed: those with a hit (about 7.3% of all), similar ones and a draw of the others.
NPC1 prom act: qHTS Assay for NPC1 Promoter Activators. Potency, µM (series often up to 9.22 µM), for inactives: at the highest dose activation, usual class: activators. 320,000 tested, 2.4% active. AID 485313, 2010. Huh7 NPC1 promoter luciferase reporter, 24 h; also: % of control where 0% means no effect; nearly all actives have a fitted effect of over 60% in size
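Compounds in DMSO were transferred onto Huh7 NPC1-luciferase reporter cells pre-incubated 2 h; after 24 h at 37 °C, Amplite reagent was dispensed and luminescence recorded 10 min later.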
ELG1 genotoxic: qHTS screen for small molecules that induce genotoxicity in human embryonic kidney (HEK293T) cells expressing luciferase-tagged ELG1. 330,000 tested, 1.3% active. HEK293T ELG1-luciferase reporter, luminescence, 16 h. Potency, µM (series often up to 46 µM), for inactives: top-dose activity change, positive = activation, usual class: activators; also: % of control where 0% means no effect; nearly all actives have a fitted effect of over 60% in size
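Reporter readout depends on ELG1 protein level, which increases with genetic stress. After 16 hr compound exposure at 37 °C, luciferase activity was quantified using ONE-Glo.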
SMN2 splice up: qHTS Assay for Enhancers of SMN2 Splice Variant Expression; HEK293 SMN2-luciferase splicing reporter, luminescence, 30-36 h; Potency, µM (highest dose often 46.1 µM), inactives show at the highest dose activity change, positive = activation, hits mostly activators; 210,000 tested, 2.8% active; AID 1458, 2008; also: % of control where 0% means no effect; nearly all actives have a fitted effect of over 55% in size
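HEK293 cells carry an SMN2 […]–luciferase reporter in which exon 7 inclusion puts luciferase in frame. Cells were plated 10-12 h before compound addition, then incubated 30-36 h at 37C. ONE-Glo luminescence was read; sodium butyrate at 4.5 mM final served as control.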
Rab9 promoter act: qHTS Assay for Rab9 Promoter Activators. Huh7 Rab9 promoter-luciferase reporter, luminescence, 24 h. Potency, µM (doses to about 9.22 µM), for inactives: at the highest dose activation, negative = inhibition, hits mostly activators. 320,000 tested, 2.8% active. AID 485297, 2010; also: % of control where 0% means no effect; nearly all actives have a fitted effect of over 60% in size
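Huh7 reporter line, Rab9 promoter upstream of luciferase. Compound exposure 24 h at 37 °C in reduced-serum medium with 10% FBS. Read-out: luminescence.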
FLuc counter: qHTS profiling assay for firefly luciferase inhibitor/activator using purifed enzyme and Km concentrations of substrates (counterscreen for miR-21 project); 360,000 tested, 6.9% active; purified FLuc, Km substrates, luminescence inhibition; Luciferin 4-monooxygenase (Photinus pyralis), P08659; Potency, µM (doses to about 57.5 µM), for inactives: top-dose activity change, negative = inhibition, hits mostly inhibitors;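 also: plate controls were vehicle for no effect and reference inhibitor for full effect; nearly all actives have a fitted effect of over 55% in size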
Target sequence (P08659 whole entry, looked up): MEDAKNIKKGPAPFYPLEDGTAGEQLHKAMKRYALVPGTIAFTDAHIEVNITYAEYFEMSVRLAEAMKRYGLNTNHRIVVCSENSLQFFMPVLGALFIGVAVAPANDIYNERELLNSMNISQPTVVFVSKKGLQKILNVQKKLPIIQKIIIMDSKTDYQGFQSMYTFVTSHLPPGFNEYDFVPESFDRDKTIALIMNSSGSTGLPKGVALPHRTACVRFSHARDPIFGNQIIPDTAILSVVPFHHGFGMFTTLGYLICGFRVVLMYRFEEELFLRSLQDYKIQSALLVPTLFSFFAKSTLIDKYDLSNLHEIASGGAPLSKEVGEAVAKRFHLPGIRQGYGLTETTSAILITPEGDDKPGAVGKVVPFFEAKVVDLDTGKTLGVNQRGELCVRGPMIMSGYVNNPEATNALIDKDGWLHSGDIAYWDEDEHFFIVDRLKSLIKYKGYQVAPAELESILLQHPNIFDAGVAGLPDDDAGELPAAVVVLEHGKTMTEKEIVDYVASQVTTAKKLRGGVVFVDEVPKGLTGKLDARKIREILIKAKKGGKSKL
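Purified P. pyralis luciferase (10nM final) with 10uM D-luciferin and 10uM ATP (Km levels) in 50mM Tris acetate pH 7.5, 10mM Mg acetate, 0.01% Tween-20, 0.05% BSA; qHTS 6-point titration, ~60 µM downward; luminescence read.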
KinaseGlo FLuc: Counterscreen for Luciferase (Kinase-Glo TM) Inhibition; Luciferin 4-monooxygenase (Photuris pensylvanica), Q27757; Kinase-Glo luciferase, ATP luminescence, 8 min; Potency, µM (doses to about 38.3 µM), inactives show at the highest dose activity change, negative = inhibition, hits mostly inhibitors; 200,000 tested, 0.28% active; AID 1379, 2008; also: % is scaled to controls: 0 for no effect and ±100 for the full control effect; nearly all actives have a fitted effect of over 60% in size
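Substrate mix (final 50 mM imidazole pH 7.2, 50 mM KCl, 7 mM MgCl2, 10 uM ATP, 0.01% Tween 20, 0.05% BSA) plus pin-tool compound, then Kinase-Glo detection mix; 8 min ambient, luminescence read.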
Numbers without * were called inactive; ? = inconclusive; · = no result shown; [ ] = another dose, or the depositor's remark. Calls follow the shape of the dose curve; as a rule, active = well fitted curve in the direction sought with a large enough effect; inconclusive = small, poorly fitted or top-dose-only effect, or another doubt; inactive = no such curve, though single readings can be large; an effect the other way counts as inactive or inconclusive. Potency is read from the fitted curve at half-maximal effect.

SMILES	NPC1 prom act	ELG1 genotoxic	SMN2 splice up	Rab9 promoter act	FLuc counter	KinaseGlo FLuc
CCn1c(C)c(C(C)=O)c(N2CCN(C(=O)c3ccco3)CC2)nc1=S	-4%	1%	?	-3%	3%	1%
CC(C)(C)c1ccc(-c2noc(CCC(=O)Nc3cccnc3)n2)cc1	-39%	?	·	-37%	1.7µM*	·
C=CCn1c(NCc2ccc3c(c2)OCO3)nc2ccccc21	14%	30%	-3%	24%	15µM*	-5%
Cc1nnc(N2CCN(c3cccc(Cl)c3)CC2)c2c1nnn2Cc1ccc(F)cc1	·	·	-5%	·	-1%	·
Cc1cc(C)cc(NC(=O)Nc2cccnc2)c1	3%	3%	·	2%	?	·
COc1cc(/C=N/NC(=O)CN2CCCCC2)ccc1OCc1ccc(Br)cc1	9%	?	10µM*	2%	15µM*	-3%
O=C(NCc1ccc(F)cc1)C1Cc2ccccc2CN1C(=O)c1ccco1 (stereo unspecified)	-4%	-1%	0%	1%	5%	-4%
COc1ccc(-c2cc(=O)n(-c3ccc([N+](=O)[O-])cc3)[nH]2)cc1	-1%	1%	9%	-5%	21µM*	-3%
CCCCn1c(N)c(N(CCOC)C(=O)c2cc(-c3ccc(OC)cc3)nc3ccccc23)c(=O)[nH]c1=O	6%	16%	·	-2%	?	·
O=C(N/N=C/c1ccc[nH]1)c1ccc2c(c1)OCO2	-5%	?	?	12%	13µM*	-11%
COc1ccc(NC(=O)c2c(F)c(F)c(F)c(F)c2F)cc1Cl	4%	-4%	?	0%	5%[2.3 µM]	6%
Cc1ccc(N(C)C(=O)c2cnc(N3CCOCC3)c3ccccc23)cc1C	·	·	·	·	2%	·
O=C(CCC1CCCC1)N1CCN(C(=O)c2ccco2)CC1	3%	-4%	-3%	-5%	3%	-1%
O=C(O)COc1ccc(-c2nnn(Cc3ccccc3F)n2)cc1	9%	7%	7%	-1%	19µM*	0%
COCCNC(=O)c1ccccc1NC(=O)c1cc(OC)cc(OC)c1	-5%	-7%	-1%	1%	-14%	-2%
CCn1c(=O)cc(SCC(=O)N2CCOCC2)c2ccccc21	-1%	?	14µM*	-9%	1%	2%
Cc1ccc(-c2cn3nc(N4CCCC(C(=O)Nc5ccc(F)cc5)C4)sc3n2)cc1 (stereo unspecified)	·	·	·	·	12µM*	·
N#CCCN1CCCc2cc(N=Nc3ccc(C(F)(F)F)cc3)ccc21	?	11%	·	?	13µM*	·
O=C(NCCCNC(=O)c1ccco1)c1ccc(Cl)cc1	1%	?	·	-3%	-13%	·
Cc1ccc(-c2nnc(N(C)C(=O)c3cccnc3)s2)cc1	3.2µM*	17%	27%	3.5µM*	8.5µM*	-9%
Cn1c(=O)c(C(=O)Nc2ccccn2)c(O)c2ccccc21	?	?	·	2.8µM*	4.8µM*	·
CCOC(=O)C1(Cc2ccccc2)CCCN(C(=O)c2cnn(CC)c2)C1 (stereo unspecified)	?	?	·	4µM*	15µM*	·
Cc1ccc(S(=O)(=O)CC(=O)Nc2ncc([N+](=O)[O-])s2)cc1	-1%	-10%	·	4%	-1%	·
O=C(NN1C(=O)/C(=C/c2cc([N+](=O)[O-])ccc2O)SC1=S)c1ccccc1O	-1%	11%	·	8%	?	·
COc1cc2ccccc2cc1C(=O)Nc1ccc(Cl)cn1	2µM*	?	·	1.4µM*	?	·
SMILES	NPC1 prom act	ELG1 genotoxic	SMN2 splice up	Rab9 promoter act	FLuc counter	KinaseGlo FLuc
Cc1csc(NC(=O)C2COc3ccccc3O2)n1 (stereo unspecified)	?	0.52µM*	?	0.45µM*	1.2µM*	-12%
O=Cc1ccc(Oc2nc(Cl)ncc2F)cc1	-2%	1%	·	0%	-1%	·
COc1ccc(C=NCC2OCCc3ccccc32)cc1OC (stereo unspecified)	1%	2%	6%	1%	3%	0%
CN(Cc1ccccc1)C(=O)c1cccc(N2C(=O)NC3CC2(C)Oc2ccccc23)c1 (stereo unspecified)	-10%	1%	7%	0%	11%	-2%
CS(=O)(=O)N1CCc2cc(C(=O)NC3CC3)ccc21	-2%	0%	1%	3%	-2%	-3%
C/C(=N\OC(=O)c1cccc(C)c1)c1sc(-c2ccccc2)nc1C	4µM*	5.8µM*	?	2.8µM*	-7%	-4%
COc1cccc(OCc2cc(C(=O)N3CCN(c4ccccc4O)CC3)no2)c1	2.8µM*	?	·	3.2µM*	12µM*	·
Cc1cccc(C(=O)Nc2ccc3c(c2)nc(C)n3C)c1	0.4µM*	?	·	0.32µM*	3µM*	·
Cn1c(=O)c(=O)n(C)c2cc(S(=O)(=O)N3CCCCCC3)ccc21	-3%	0%	21%	1%	1%	-3%
Cc1cc2nc(-c3cccc(NC(=O)COc4ccc(C(C)C)cc4)c3)oc2cc1C	·	·	12%	·	1.5µM*	·
Cc1nnc(SCC(=O)NC23CC4CC(CC(C4)C2)C3)n(N)c1=O	-6%	4%	14%	3%	-2%	2%
O=C(CSc1nc(-c2ccccc2)no1)N1CCCCC1	·	·	25%	·	24µM*	·
COc1ccccc1NC(CC(=O)c1ccccc1)C(=O)OCC(=O)c1ccc(Br)cc1 (stereo unspecified)	20%	2.1µM*	27%	11%	2.1µM*	0%
O=C(OCCN1CCOCC1)c1ccc2c(c1)OCCO2	·	·	?	·	24µM*	-3%
NC(=O)NC(Cc1ccccc1)C(=O)NCCCSc1ccccc1 (stereo unspecified)	-5%	-2%	·	2%	-2%	·
CC1CCCN(C(=O)COC(=O)COc2ccc(Cl)cc2)C1 (stereo unspecified)	·	1%	·	·	·	·

From PubChem
